Source: PubChem BioAssay
Shown are actives, neighbours in structure and some others; about 13% of the full set was active somewhere.
FMDV inh: High Throughput Screening for Foot and Mouth Disease Virus Antivirals; 410,000 compounds, 1.2% hits; Potency, µM (top dose mostly 57.9 µM), for inactives: top-dose activity change, negative = inhibition, usual class: inhibitors; AID 1159524, 2015; FMDV antiviral cell-based qHTS; calls by dose curve; tested in HEK293T cells; also: read-out not given here; potency is read from the fitted curve at half-maximal effect; % is scaled to controls: 0 for no effect and ±100 for the full control effect; nearly all actives have a fitted effect of over 45% in size
HCV inhibitor: qHTS Assay for Inhibitors of Hepatitis C Virus (HCV). Huh7.5.1 HCVcc-Cre infection, luciferase reporter, 44 h. Potency, µM (top dose mostly 41.8 µM), for the others: at the highest dose activity change, negative = inhibition, actives largely listed as inhibitors. 340,000 compounds, 3.4% hits; active = well fitted inhibition curve with a large enough effect; inconclusive = small, poorly fitted or top-dose-only effect, or another doubt; inactive = no such curve, though single readings can be large or run the other way; also: potency is read from the fitted curve at half-maximal effect; % is scaled to controls: 0 for no effect and ±100 for the full control effect
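A cell-based infection assay in which seeded cells (1,000 per well) receive test compound after 4 h, are inoculated with HCVcc-Cre at approximately 0.5 moi, and are incubated 44 h before luminescence detection.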
Shiga inhibitor: A qHTS for Small Molecule Inhibitors of Shiga Toxin; Vero cells, Shiga toxin protein synthesis inhibition reporter; 290,000 compounds, 9.2% hits; inhibition, % at 38.7 µM; in the data active = inhibition mostly above about 28%, no sharp cut-off; inactive = mostly below about 43%; also: 0% is about no effect
CHX counter: Cycloheximide Counterscreen for Small Molecule Inhibitors of Shiga Toxin. cell reporter, cycloheximide protein synthesis inhibition counterscreen. 300,000 compounds, 12% hits. max response, %. AID 2314, 2010; in the data active = max response mostly above about 13%, no sharp cut-off; inactive = mostly below about 14%; also: read at 38.3 µM for the half of the compounds with a filed dose; 0% is about no effect
MARV entry inh: qHTS for inhibitors of binding or entry into cells for Marburg Virus. 300,000 compounds, 1.8% hits. Marburg virus pseudotyped entry inhibition, cell reporter. Potency, µM (top dose mostly 37.8 µM), without a hit: top-dose activity change, negative = inhibition, most hits filed as inhibitors; calls by dose curve; tested in HEK293 cells; also: potency is read from the fitted curve at half-maximal effect; % is scaled to controls: 0 for no effect and ±100 for the full control effect
LASV entry inh: qHTS for Inhibitors of binding or entry into cells for Lassa Virus. Potency, µM (doses to about 37.9 µM), inactives show at the top dose activity change, negative = inhibition, hits mostly inhibitors. AID 540256, 2011. 300,000 compounds, 1.2% hits. Lassa virus pseudotype entry inhibition, cell reporter; calls by dose curve; tested in HEK293 cells; also: potency is read from the fitted curve at half-maximal effect; % is scaled to controls: 0 for no effect and ±100 for the full control effect; nearly all actives have a fitted effect of over 50% in size
* marks the source's active call; other numbers are inactive results; ? = inconclusive; . = no result given; [ ] = dose if it differs, or a comment.

SMILES | FMDV inh | HCV inhibitor | Shiga inhibitor | CHX counter | MARV entry inh | LASV entry inh
Cc1ccc(S(=O)(=O)CCC(=O)OCC(=O)c2ccc(C)c(C)c2)cc1 | -14.9% | 33.7% | 1.9 | 1.1 | -2.4% | -8.9%
Cc1sc(NC(=O)C2C3CCC(O3)C2C(=O)O)nc1-c1ccc(CC(C)C)cc1 (centres undefined) | 15.6% | ? | 80.1* | 41.7* | ? | 1.8%
Cc1cc(N2CCN(C)CC2)nc2ccc(NC(=S)N3CCN(c4ccc(F)cc4)CC3)cc12 | 20.3% | 10µM* | -32.2 | -3.7 | . | .
O=C(NN=C1CCCCCC1)c1cc2ccccc2cc1O | 0.0% | 6.6% | 17.7 | 7.6 | . | .
Cc1ccc2c(c1C)NC(=O)C2(O)CC(=O)c1ccc2c(c1)OCO2 (centres undefined) | 0.0% | 27.5% | -10.6 | 1.9 | 2.1% | 28.0%
CC1(C(=O)NS(=O)(=O)c2ccccc2Cl)CCN1C(=O)CC1CCCCC1 (centres undefined) | 5.8% | . | . | . | . | .
O=C(NCc1ccc2c(c1)OCO2)c1ccccc1 | 12.9% | 6.4% | -1.9 | 6.0 | 23.9%[46.1 µM] | ?
O=C(Nc1cccnc1)c1noc2c1CCCC2 | 44.8% | -9.1% | 85.4* | 46.8* | 15.8% | -1.2%
COCCCNC(=O)/C=C/c1cccc(Cl)c1 | 39.2% | -0.2% | 29.7 | 21.2* | 0.5% | 7.7%
N#C[C@H]1[C@H](c2ccccc2)[C@](C#N)(C(=O)c2ccccc2)[C@@H]2C=Cc3ccccc3N21 | . | . | 54.6 | 41.6* | . | .
Cc1ccc(C(=O)N/N=C\c2cc3c(cc2Br)OCO3)s1 | 4.3% | -4.8% | 14.9 | -1.1 | ? | 11.2µM*
O=C(Cc1ccccc1)NC(=S)Nc1ccc(OC(F)F)cc1 | 22.5% | 30.5% | 38.6* | 17.8* | -2.4%[46.1 µM] | 29.6%[46.1 µM]
Cc1ccc(C)c(NC(=O)Cn2c(=O)n(Cc3ccccc3)c(=O)c3oc4ccccc4c32)c1 | -3.5% | . | . | . | . | 20.5%[46.1 µM]
O=C1c2[nH]nc(-c3ccccc3O)c2C(c2ccc(Cl)cc2)N1Cc1ccco1 (centres undefined) | -21.5% | . | . | . | -22.6%[46.1 µM] | ?
O=S(=O)(c1ccc(OC(F)(F)F)cc1)N1CCC(c2nnnn2-c2ccc(F)cc2)CC1 | -13.7% | . | . | . | 0.1%[46.1 µM] | 20.9%[46.1 µM]
CC1CC1C(=O)Nc1cc(S(=O)(=O)N2CCOCC2)ccc1N1CCCC1 (centres undefined) | -6.5% | 10µM* | -2.5 | 6.6 | -1.0%[46.1 µM] | -3.6%
C=CCn1c(NC(=O)c2ccc(Br)o2)c(C(=O)OCC)sc1=S | 22.1% | 17.5% | -10.8 | -3.6 | 13.3% | -3.0%
COc1cc(=O)n2c(c1C(=O)NCc1ccco1)CCN(C(=O)c1cccnc1SC)CC2 | 17.4% | . | . | . | . | .
CCn1c(NC(=O)c2ccc(COc3ccc(C)cc3[N+](=O)[O-])o2)nc2ccccc21 | -11.9% | 5.9% | -13.5 | -3.0 | ? | -11.7%
Cc1cc(/C=N/NC(=O)c2ccc(O)cc2)c(C)n1CC(C)C | 24.8% | -10.2% | 82.0* | 47.8* | . | .
CCOC(=O)c1nnn2c1nc(N1CCN(C)CC1)c1ccccc12 | -9.2% | 10.8% | 10.7 | -1.1 | 4.9% | 5.4%
CCOc1ccc(NC(=O)Nc2ccc3snnc3c2)cc1 | 8.7% | . | . | . | 1.9%[46.1 µM] | 26.8%[46.1 µM]
Nc1nc2ccc(Oc3ccccc3)cc2s1 | 10.5% | -0.7% | 69.6* | 30.4* | ? | ?
CSc1ccc(CCNC(=O)CCc2c(C)nc3c(-c4ccccc4)c(C)nn3c2C)cc1 | ? | . | . | . | ? | -11.7%[46.1 µM]
Cc1ccc(C(=O)CCS(=O)(=O)c2ccc(F)cc2)cc1 | 6.3% | ? | 26.1* | 24.9* | . | .
SMILES | FMDV inh | HCV inhibitor | Shiga inhibitor | CHX counter | MARV entry inh | LASV entry inh
COc1cc(OC)cc(-c2c(-c3ccsc3)c3cc(Br)ccc3n2C)c1 | -24.1% | 4.1% | . | . | . | .
CCCCCCOc1ccc(N2C(=O)CC(SCCN)C2=O)cc1 (centres undefined) | 13.4% | 4.1% | 26.0 | 12.0* | 18.1%[46.1 µM] | 2.4%[46.1 µM]
Cc1cc(C)n2c(Nc3ccc4c(c3)OCCO4)c(-c3ccccc3)nc2n1 | 25.1% | -15.4% | 51.8* | 45.8* | ? | -17.9%[46.1 µM]
O=c1c2ccccc2nc(COc2ccccc2)n1/N=C/c1c[nH]c2ccccc12 | -8.0% | -0.2% | 16.1 | 7.8 | 28.3% | ?
Cc1ccc(-c2nnn(CCC(=O)NC(C)(C)C)n2)cc1 | 64.5% | -6.2% | 52.3* | 31.9* | -4.7%[46.1 µM] | 25.5%
CC(=O)Nc1ccc(NC(=O)c2c(-c3ccccc3Cl)noc2C)cc1 | -8.5% | 19.3% | -15.1 | -5.9 | 29.1%[46.1 µM] | .
COc1cccc(N2C(=O)C3ON(c4ccccc4)C(c4cccs4)C3C2=O)c1 (centres undefined) | -5.3% | 0.0% | 13.2 | -1.4 | 4.8% | .
CC(/C=N\NC(=O)c1ccc2c(c1)OCO2)c1ccccc1 (centres undefined) | 7.3% | 5.4% | 45.5* | 26.8* | . | .
COC(=O)C1=C(c2ccc(Cl)c(C(F)(F)F)c2)C[C@@H]2CC[C@H]1N2C(=O)NCCOc1ccccc1Cl | ? | 10µM* | . | . | . | .
Cc1cc(OCc2cc(C(=O)N3CCCCCC3)no2)cc(C)c1Cl | 24.6% | . | 128.0* | 61.4* | ? | -15.1%
O=C(NN=C1CCCCCCC1)c1ccc2ccccc2n1 | 44.4% | -3.1% | 26.6 | 17.3* | ? | -6.0%[46.1 µM]
COc1cc2[nH]c(=O)n(CCC(=O)N3CCN(c4ccc(Cl)cc4)CC3)c(=O)c2cc1OC | -22.7% | . | . | . | -2.6%[46.1 µM] | 5.7%[46.1 µM]
Cc1onc(-c2ccccc2Cl)c1C(=O)Nc1cccc(S(=O)(=O)NC2=NCCC2)c1 | 4.4% | 10.3% | . | . | -2.7%[46.1 µM] | 10.4%
Nc1cc(N)nc(SCC(=O)N2CCc3ccccc32)n1 | 25.8% | 6.8% | 58.4* | 29.9* | 22.1% | 9.3%
Cc1cc(N2CCN(C)CC2)nc2ccc(NC(=S)NCCCN3CCc4ccccc4C3)cc12 | -12.0% | 11.2µM* | -10.5 | -8.2 | 3.98µM* | ?
COc1cc2c(cc1NC(=O)COc1ccc3ccccc3c1)oc1ccccc12 | -7.1% | -6.4% | 7.2 | 3.1 | ? | -20.9%
COc1ccc(S(=O)(=O)CCC(=O)N2CCN(c3ccc(C(C)=O)cc3)CC2)cc1 | -6.5% | -21.4% | 56.3* | 14.7* | ? | ?
O=C(CCCN1C(=O)/C(=C/c2ccc(F)cc2)SC1=S)NCCCn1ccnc1 | 15.5% | -3.0% | -5.2 | 10.4 | -1.4%[46.1 µM] | -15.6%[46.1 µM]
O=C(Nc1cccc(F)c1)N1CC=C(c2ccc(Cl)cc2)CC1 | 20.7% | -10.2% | 75.1* | 45.8* | -20.2%[46.1 µM] | -16.4%
CCn1c2ccccc2c2cc(NC(C)=O)ccc21 | -13.5% | ? | -13.5 | -1.5 | 18.3%[46.1 µM] | 14.1%
CCCCCN(C(=O)CCC(=O)OCC(=O)N1CCCCC1C)c1c(N)n(CCCC)c(=O)[nH]c1=O (centres undefined) | -1.7% | 4.9% | -10.3 | -0.4 | 8.2% | -2.2%
CSc1nc2ccc(Nc3nc(N4CCOCC4)nc(N4CCOCC4)n3)cc2s1 | -28.0% | ? | -6.3 | -1.1 | ? | ?
CCOc1ccc(C2C(C(=O)c3ccco3)=C(O)C(=O)N2CCCn2ccnc2)cc1OC (centres undefined) | -1.1% | 3.9% | 11.5 | 15.5* | 0.6%[46.1 µM] | 8.0%[46.1 µM]
Cc1cnc(NC(=O)Nc2ccc(OCc3ccccc3)cc2)c(Br)c1 | 4.6% | ? | 26.4 | 15.8* | ? | 25.1%[46.1 µM]
